PubChem BioAssay AID1159580 (chemical genetic matrix, 2015)
Out of some 5,500 compounds screened, about 2,000 (36%) were called active. Another 18% or so got no clear call; they are omitted. This is one part of the list. A number with no mark means an inactive call. Cut-off read from the data, not from the text of the source: active = normalized growth mostly below about 0.91 (no sharp cut-off); inconclusive = no clear call, values can overlap the other calls; inactive = mostly above about 0.92.

Experiment: chemical genetic growth profiling, strain panel (AID 1159580);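 note: tested at 20 µM; growth read once vehicle control cultures reached saturation at 30 °C; 1 = growth at the plate median or of vehicle wells; lower values mean less growth of the strain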
Conditions: S. cerevisiae deletion strains, growth OD
[1] = locus YDL101C, strain DUN1, active compounds read low
[2] = locus YHR030C, strain SLT2, active compounds read low

Work on `CC(=O)CC(C)=Nc1ccc(C(F)(F)F)cc1` yielded a normalized growth (locus YAL013W, strain DEP1, active compounds read low) of 0.989, a normalized growth (locus YBR229C, strain ROT2, active compounds read low) of 0.991 and a normalized growth [1] of 0.994. The normalized growth (locus YDL134C, strain PPH21, active compounds read low) was 1.03, the normalized growth (locus YDR150W, strain NUM1, active compounds read low) was 0.908 and the normalized growth (locus YEL061C, strain CIN8, active compounds read low) was 1.01. It also gave a normalized growth (locus YGR078C, strain PAC10, active compounds read low) of 0.981, a normalized growth (locus YGR229C, strain SMI1, active compounds read low) of 1.02 and a normalized growth [2] of 1.08. The normalized growth (locus YHR087W, strain rtc3, active compounds read low) was 0.971, the normalized growth (locus YJL187C, strain SWE1, active compounds read low) was 0.995 and the normalized growth (locus YJR043C, strain POL32, active compounds read low) was 1.01. It also gave a normalized growth (locus YJR075W, strain HOC1, active compounds read low) of 1.05, a normalized growth (locus YLR039C, strain RIC1, active compounds read low) of 1.05 and a normalized growth (locus YLR058C, strain SHM2 (second series), active compounds read low) of 1. The normalized growth (locus YLR085C, strain ARP6, active compounds read low) was 1.03, the normalized growth (locus YLR262C, strain YPT6, active compounds read low) was 1.04 and the normalized growth (locus YML094W, strain GIM5, active compounds read low) was 0.993. It also gave a normalized growth (locus YMR219W, strain ESC1, active compounds read low) of 1, a normalized growth (locus YMR263W, strain SAP30, active compounds read low) of 1.05 and a normalized growth (locus YNL153C, strain GIM3, active compounds read low) of 0.985. It also gave a normalized growth (locus YNL298W, strain CLA4 (second series), active compounds read low) of 1.05, a normalized growth (locus YNL322C, strain KRE1, active compounds read low) of 1 and a normalized growth (locus YNR030W, strain Alg12, active compounds read low) of 1.02. The normalized growth (locus YPL055C, strain LGE1, active compounds read low) was 0.939, the normalized growth (locus YPL241C, strain CIN2, active compounds read low) was 1.08 and the normalized growth (locus YPR135W, strain CTF4, active compounds read low) was 0.969.
For `N#CC(C#N)=NNc1ccc(C(F)(F)F)cc1`, the normalized growth (locus YAR019C, strain CDC15, active compounds read low) was 0.135 (active), the normalized growth (locus YBL105C, strain PKC1, active compounds read low) was 0.148 (active) and the normalized growth (locus YBR135W, strain CKS1, active compounds read low) was 0.135 (active). The normalized growth (locus YBR136W, strain MEC1, active compounds read low) was 0.147 (active), the normalized growth (locus YBR160W, strain CDC28, active compounds read low) was 0.168 (active) and the normalized growth (locus YDL017W, strain CDC7, active compounds read low) was 0.178 (active). The normalized growth (locus YDL028C, strain MPS1, active compounds read low) was 0.311 (active), the normalized growth [1] was 0.124 (active) and the normalized growth (locus YDL108W, strain KIN28, active compounds read low) was 0.152 (active). The normalized growth (locus YDL132W, strain cdc53, active compounds read low) was 0.126 (active), the normalized growth (locus YDL214C, strain PRR2, active compounds read low) was 0.131 (active) and the normalized growth (locus YDR052C, strain DBF4, active compounds read low) was 0.255 (active). For the same compound, the normalized growth (locus YDR054C, strain cdc34, active compounds read low) was 0.138 (active), the normalized growth (locus YDR226W, strain ADK1, active compounds read low) was 0.178 (active) and the normalized growth (locus YDR477W, strain SNF1, active compounds read low) was 0.116 (active). The normalized growth (locus YER123W, strain YCK3, active compounds read low) was 0.116 (active), the normalized growth (locus YER133W, strain GLC7, active compounds read low) was 0.11 (active) and the normalized growth (locus YFL009W, strain cdc4, active compounds read low) was 0.132 (active). The normalized growth (locus YFL029C, strain CAK1, active compounds read low) was 0.138 (active), the normalized growth (locus YFR003C, strain YPI1, active compounds read low) was 0.339 (active) and the normalized growth (locus YFR019W, strain FAB1, active compounds read low) was 0.12 (active). The normalized growth (locus YFR028C, strain CDC14, active compounds read low) was 0.144 (active), the normalized growth (locus YGR040W, strain KSS1, active compounds read low) was 0.113 (active) and the normalized growth (locus YGR052W, strain FMP48, active compounds read low) was 0.129 (active). For the same compound, the normalized growth (locus YGR092W, strain DBF2, active compounds read low) was 0.105 (active), the normalized growth [2] was 0.144 (active) and the normalized growth (locus YHR079C, strain IRE1, active compounds read low) was 0.155 (active). For the same compound, the normalized growth (locus YHR082C, strain KSP1, active compounds read low) was 0.169 (active), the normalized growth (locus YHR205W, strain SCH9, active compounds read low) was 0.0194 (active) and the normalized growth (locus YIL147C, strain SLN1, active compounds read low) was 0.397 (active). For the same compound, the normalized growth (locus YJL095W, strain BCK1, active compounds read low) was 0.116 (active), the normalized growth (locus YJL128C, strain PBS2, active compounds read low) was 0.149 (active) and the normalized growth (locus YJL157C, strain FAR1, active compounds read low) was 0.106 (active). For the same compound, the normalized growth (locus YJR016C, strain ILV3, active compounds read low) was 0.13 (active), the normalized growth (locus YJR066W, strain TOR1 (second series), active compounds read low) was 0.116 (active) and the normalized growth (locus YJR066W, strain TOR1, active compounds read low) was 0.146 (active). For the same compound, the normalized growth (locus YKL048C, strain ELM1, active compounds read low) was 0.134 (active), the normalized growth (locus YKL067W, strain YNK1, active compounds read low) was 0.113 (active) and the normalized growth (locus YKL101W, strain HSL1, active compounds read low) was 0.112 (active). The normalized growth (locus YKL193C, strain SDS22, active compounds read low) was 0.118 (active), the normalized growth (locus YKL203C, strain TOR2, active compounds read low) was 0.132 (active) and the normalized growth (locus YLR113W, strain HOG1, active compounds read low) was 0.166 (active). For the same compound, the normalized growth (locus YLR133W, strain CKI1, active compounds read low) was 0.109 (active), the normalized growth (locus YLR403W, strain SFP1, active compounds read low) was 0.0217 (active) and the normalized growth (locus YML070W, strain DAK1, active compounds read low) was 0.106 (active). The normalized growth (locus YMR001C, strain CDC5, active compounds read low) was 0.133 (active), the normalized growth (locus YMR205C, strain PFK2 (second series), active compounds read low) was 0.104 (active) and the normalized growth (locus YMR277W, strain FCP1, active compounds read low) was 0.119 (active). The normalized growth (locus YNL006W, strain LST8, active compounds read low) was 0.194 (active), the normalized growth (locus YNL020C, strain ARK1, active compounds read low) was 0.128 (active) and the normalized growth (locus YNL161W, strain CBK1, active compounds read low) was 0.137 (active). For the same compound, the normalized growth (locus YNL183C, strain NPR1, active compounds read low) was 0.141 (active), the normalized growth (locus YNL207W, strain RIO2, active compounds read low) was 0.155 (active) and the normalized growth (locus YNL222W, strain SSU72, active compounds read low) was 0.131 (active). The normalized growth (locus YNL307C, strain MCK1 (second series), active compounds read low) was 0.133 (active), the normalized growth (locus YOL078W, strain AVO1, active compounds read low) was 0.117 (active) and the normalized growth (locus YOL136C, strain PFK27, active compounds read low) was 0.111 (active). The normalized growth (locus YOR061W, strain CKA2, active compounds read low) was 0.108 (active), the normalized growth (locus YOR119C, strain RIO1, active compounds read low) was 0.119 (active) and the normalized growth (locus YOR231W, strain MKK1, active compounds read low) was 0.126 (active). For the same compound, the normalized growth (locus YOR329C, strain SCD5, active compounds read low) was 0.187 (active), the normalized growth (locus YPL031C, strain PHO85, active compounds read low) was 0.116 (active) and the normalized growth (locus YPL153C, strain RAD53, active compounds read low) was 0.107 (active). The normalized growth (locus YPL204W, strain HRR25, active compounds read low) was 0.115 (active), the normalized growth (locus YPL209C, strain IPL1, active compounds read low) was 0.135 (active) and the normalized growth (locus YPL256C, strain CLN2, active compounds read low) was 0.179 (active). The normalized growth (locus YPR025C, strain CCL1, active compounds read low) was 0.154 (active), the normalized growth (locus YPR106W, strain ISR1, active compounds read low) was 0.116 (active) and the normalized growth (locus YPR111W, strain DBF20, active compounds read low) was 0.122 (active). The normalized growth (strain NNK1, active compounds read low) was 0.124 (active) and the normalized growth (strain TSCII, active compounds read low) was 0.137 (active).
